# Whole data set: some 9,900 sequences, median “r (bound/input frequency ratio)” near 0.7, cut for the highest 2% near 6.5. For the sample, the highest values were picked, then their nearest neighbours and some sequences at random.
# B1: ENSMUSG00000022095.41|Fam160b2|101:105 (ssRNA)
# RNA: GGGAGUUCUACAGUCCGACGAUCGCUUCGAUAUCCGCAUGCUAUGAGGUUUCAAGGAGGUGCUGGCUCCUAAGGCAGUGGUAUUCUUGGAGCCUUUUAGAGGAGCUAGAGGAUGGCCAGUGAGCGCCUAGAUGCUGCCCUGCAACACAUGCGUGACUAUCUCUGCUAUAUUGUGACCAGGGCCACAACAUGAGACAACUCCAGGGGCCAGGGAGAUGAACUGCUGUCUUUGAGGCUGGCUAAAAAAACAAUCCAGUCCAGAGAGAUGGGGAGGGGGGGAGCAAGAACCCUGUCUGUUACAUUACUCUUGCGGUCGCACUAGUGUGGAAUUCUCGGGUGUCAAGG
# B2: ENSMUSG00000031028.396|Tub|202:206 (ssRNA)
# RNA: GGGAGUUCUACAGUCCGACGAUCGCUUCGAUAUCCGCAUGCUAUUGACCACUGGCGCUGUGAACACAGGCUAAUGGACUUCAGAUACCAGGGCCCCGGGAUCACCUGGGUUAGCCUCUCCCACAGGAAGAUCCCUUACCCCUCAUCCCCUCUUCUUUUUGGUCCUUGGCUGGGUAGCAAAUUGGUGAGAAGAGCAGCCUAGUCUGUAAGAGUGCAGGGCAGCUGGAACCUUAGGCAGCUCCUCUCAUACCUACCGGCUCCACACCCUAACACUCUCCACCCUCUGCUCCAAACCAGUUCUUCUCUCUUGCGGUCGCACUAGUGUGGAAUUCUCGGGUGUCAAGG
# B3: ENSMUSG00000028439.150|Fam219a (ssRNA)
# RNA: GGGAGUUCUACAGUCCGACGAUCGCUUCGAUAUCCGCAUGCUAAGAGAUAAGGCUGGCCUCCUGUGCCCCAUUGCCAUUUCACCCUAGCUCAAAGUCCAGGAGCCAGGCUUCCAGAAAGGCUCUUCAAGAGCAAGCUUAAGGAAAUACAGUGAGCCAAGUGGCUGUAUGAUAUGGUAUGGUAUGGUAUGGUAUGGUAUGGUAUGGUAUGCACAUGUGUGUGCAUGUGUGUGUGCCUGUGUGUGUGCGUGUGCGUGUGUGUAUGUGUGUGCGUGUGUGUGUGUGUGUGUUGUACCCGAGUGUGUCUCUUGCGGUCGCACUAGUGUGGAAUUCUCGGGUGUCAAGG
# B4: ENSMUSG00000028439.151|Fam219a (ssRNA)
# RNA: GGGAGUUCUACAGUCCGACGAUCGCUUCGAUAUCCGCAUGCUAAAGGCUGGCCUCCUGUGCCCCAUUGCCAUUUCACCCUAGCUCAAAGUCCAGGAGCCAGGCUUCCAGAAAGGCUCUUCAAGAGCAAGCUUAAGGAAAUACAGUGAGCCAAGUGGCUGUAUGAUAUGGUAUGGUAUGGUAUGGUAUGGUAUGGUAUGGUAUGCACAUGUGUGUGCAUGUGUGUGUGCCUGUGUGUGUGCGUGUGCGUGUGUGUAUGUGUGUGCGUGUGUGUGUGUGUGUGUUGUACCCGAGUGUGUGUUGAGCUCUUGCGGUCGCACUAGUGUGGAAUUCUCGGGUGUCAAGG
# B5: ENSMUSG00000028439.148|Fam219a|134:138;144:178;183:190;193:202;205:214;216:220;222:238;240:257 (ssRNA)
# RNA: GGGAGUUCUACAGUCCGACGAUCGCUUCGAUAUCCGCAUGCUAAGGCUGGAAGCAAGAGAUAAGGCUGGCCUCCUGUGCCCCAUUGCCAUUUCACCCUAGCUCAAAGUCCAGGAGCCAGGCUUCCAGAAAGGCUCUUCAAGAGCAAGCUUAAGGAAAUACAGUGAGCCAAGUGGCUCAUACAUAUGCAUACCAUACCAUACCAUACCAUACCAUACCAUACCACAACACACACCAACACACACACCCACACACACACCCACACCCACACACAUACACACACCCACACACACACACACACAUGUCUCUUGCGGUCGCACUAGUGUGGAAUUCUCGGGUGUCAAGG
# B6: ENSMUSG00000028439.152|Fam219a (ssRNA)
# RNA: GGGAGUUCUACAGUCCGACGAUCGCUUCGAUAUCCGCAUGCUAGGCCUCCUGUGCCCCAUUGCCAUUUCACCCUAGCUCAAAGUCCAGGAGCCAGGCUUCCAGAAAGGCUCUUCAAGAGCAAGCUUAAGGAAAUACAGUGAGCCAAGUGGCUGUAUGAUAUGGUAUGGUAUGGUAUGGUAUGGUAUGGUAUGGUAUGCACAUGUGUGUGCAUGUGUGUGUGCCUGUGUGUGUGCGUGUGCGUGUGUGUAUGUGUGUGCGUGUGUGUGUGUGUGUGUUGUACCCGAGUGUGUGUUGAGCCUAUCCUCUUGCGGUCGCACUAGUGUGGAAUUCUCGGGUGUCAAGG
# B7: ENSMUSG00000028439.149|Fam219a (ssRNA)
# RNA: GGGAGUUCUACAGUCCGACGAUCGCUUCGAUAUCCGCAUGCUAGAAGCAAGAGAUAAGGCUGGCCUCCUGUGCCCCAUUGCCAUUUCACCCUAGCUCAAAGUCCAGGAGCCAGGCUUCCAGAAAGGCUCUUCAAGAGCAAGCUUAAGGAAAUACAGUGAGCCAAGUGGCUGUAUGAUAUGGUAUGGUAUGGUAUGGUAUGGUAUGGUAUGGUAUGCACAUGUGUGUGCAUGUGUGUGUGCCUGUGUGUGUGCGUGUGCGUGUGUGUAUGUGUGUGCGUGUGUGUGUGUGUGUGUUGUACCCGACUCUUGCGGUCGCACUAGUGUGGAAUUCUCGGGUGUCAAGG
# B8: ENSMUSG00000028439.136|Fam219a (ssRNA)
# RNA: GGGAGUUCUACAGUCCGACGAUCGCUUCGAUAUCCGCAUGCUAAACCAGUGCAUCUGUCUCUCUGCCUCAUCCCCACACCGCCCUGCCACCCCCAGUCUUCUGUCUAUUGGUUCCAGGCUGGAAGCAAGAGAUAAGGCUGGCCUCCUGUGCCCCAUUGCCAUUUCACCCUAGCUCAAAGUCCAGGAGCCAGGCUUCCAGAAAGGCUCUUCAAGAGCAAGCUUAAGGAAAUACAGUGAGCCAAGUGGCUGUAUGAUAUGGUAUGGUAUGGUAUGGUAUGGUAUGGUAUGGUAUGCACAUGUGUGCUCUUGCGGUCGCACUAGUGUGGAAUUCUCGGGUGUCAAGG
# B9: ENSMUSG00000061578.707|Ksr2|13:17 (ssRNA)
# RNA: GGGAGUUCUACAGUCCGACGAUCGCUUCGAUAUCCGCAUGCUACCUGUAGUCUCUACACACAUCUUCUUCUAAGACCACUAAUAACACCGCCUUUCUCCUUGAUCCGGGCCUCAGACCUCUUCAGAGAUUCUUUCUCUGAAUGUACGUGGGGGACUCCAACAGAUGUUGGGAGAAGACUCAAUAUGAGCAUACGGGGUCAUUGUUCAAUCCUGUAUCAAGACCUUGGAGUUGUCUAAGGCUGUGGGUUUUAAAUACCUGCUGCAGGCCUCCCAUCUCUGGCUCUUUGUUUCCACUCUGGCCCACUCUUGCGGUCGCACUAGUGUGGAAUUCUCGGGUGUCAAGG
# B10: ENSMUSG00000061578.929|Ksr2|22:26 (ssRNA)
# RNA: GGGAGUUCUACAGUCCGACGAUCGCUUCGAUAUCCGCAUGCUACAAGGGUGUUUAGAGUAGGCACACACGAAGUAUCAAUAAGGUUAUUGAGAUGAGGAUUUAGAAAGAUCCAUGUAUAAAAGGUCUAGAAGGAUGAAGAUCUAAAACAAGAAGACUGCAUGUUAACGCUCCUGCCACUGUUGCCCCUUCCUUUACCCUUGGCAGACAUUGCUAAUCAAUCUCAGCACAGUUUCCAACCACAGUCAUAGAACAUUUGCCACAAAGGCCCUGGAUGUGACUAUAUGUGCUGAGAAGGGAAGGUACUCUUGCGGUCGCACUAGUGUGGAAUUCUCGGGUGUCAAGG
# B11: ENSMUSG00000028439.103|Fam219a (ssRNA)
# RNA: GGGAGUUCUACAGUCCGACGAUCGCUUCGAUAUCCGCAUGCUAAUACCUAUUUGUGUUUUCCCCUCAUCUCCAGAUGGGAAGCCUGGCAGCGCUGUCCAAAGGGAUACUGUCUCUCCAUUAGAUAACUCCUUCCACUGUCUCCCUCCCCCGCUUUCUUACUUUCUGAGGGUUGGGAAGGUAAGAUGGGCCUUAGAGAGAAGCCAGGUUUGGGGAUGGUAUGACCUGUUCUCACCGGUCUCUAACCAGUGCAUCUGUCUCUCUGCCUCAUCCCCACACCGCCCUGCCACCCCCAGUCUUCUGUCCUCUUGCGGUCGCACUAGUGUGGAAUUCUCGGGUGUCAAGG
# B12: ENSMUSG00000028439.89|Fam219a|94:98 (ssRNA)
# RNA: GGGAGUUCUACAGUCCGACGAUCGCUUCGAUAUCCGCAUGCUAGGGUUUUGAGAAGAAAAGGAUCCAAGCAAUGGGGGCAGUUCUCACACCUCAGAGCCCCUCUCCCCAAACCCUGUGCCAGCCCAUAUACCUAUUACACAUUUCCCCUCAUCUCCAGAUGGGAAGCCUGGCAGCGCUGUCCAAAGGGAUACUGUCUCUCCAUUAGAUAACUCCUUCCACUGUCUCCCUCCCCCGCUUUCUUACUUUCUGAGGGUUGGGAAGGUAAGAUGGGCCUUAGAGAGAAGCCAGGUUUGGGGAUGGUACUCUUGCGGUCGCACUAGUGUGGAAUUCUCGGGUGUCAAGG
# B13: ENSMUSG00000029636.86|Wasf3 (ssRNA)
# RNA: GGGAGUUCUACAGUCCGACGAUCGCUUCGAUAUCCGCAUGCUAUUCCUGUUUCUUCCCUUUGCAAAUUGAAUUCCAGGUAGAUAUGGUUGUAGAGGGGAAAGUUUAACAAAUCAGAAUGAAAUGUUUGUCUGUUUGCACACUGGGCCUGGUGGCCUCCAAGGAAAUGUGUACGAUCGUUUGCUUUCUCUAUCUUGGCGCUUGCAACCGAGAGCGGCCAUUUUUAUGAGGGGAGCCCUGUGGGUACUCAUGUGGAAAGUGCCCACUGACUUUGGCAGAUGGAGUUCACUUUCAUGGCUAGCCCUCUCUUGCGGUCGCACUAGUGUGGAAUUCUCGGGUGUCAAGG
# Molecular target: TDP-43 (Homo sapiens, UniProt Q13148 1-414)
# Test: RNA Bind-n-Seq with designed 260-mer pool; 25 mM Tris-HCl, 150 mM KCl, 3 mM MgCl2, BSA (printed 500 mg/mL), 20 units/mL SUPERase IN; pH not stated; 500 nM RNA pool, 1 h, 4 C; TDP-43 5, 50, 500 nM; high values mean tight binding
# Conditions: protein: recombinant; tags: SBP (GST cleaved off with PreScission; pGEX-GST-SBP)
# Method in brief: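 The incubation lasted 1 h at 4 °C and used 500 nM of an in vitro-transcribed 260-nt 3′ UTR oligo pool with recombinant SBP-tagged TDP-43 at 5, 50 or 500 nM immobilized on streptavidin beads. It took place in 25 mM Tris-HCl, 150 mM KCl, 3 mM MgCl2, BSA and SUPERase IN. Bound RNA was washed, eluted with biotin, converted to cDNA, PCR-amplified and sequenced to give R, each oligo's normalized abundance in the bound sample divided by that in input. Two independent protein batches provided the duplicates.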
# Chain of TDP-43 (Q13148 whole entry): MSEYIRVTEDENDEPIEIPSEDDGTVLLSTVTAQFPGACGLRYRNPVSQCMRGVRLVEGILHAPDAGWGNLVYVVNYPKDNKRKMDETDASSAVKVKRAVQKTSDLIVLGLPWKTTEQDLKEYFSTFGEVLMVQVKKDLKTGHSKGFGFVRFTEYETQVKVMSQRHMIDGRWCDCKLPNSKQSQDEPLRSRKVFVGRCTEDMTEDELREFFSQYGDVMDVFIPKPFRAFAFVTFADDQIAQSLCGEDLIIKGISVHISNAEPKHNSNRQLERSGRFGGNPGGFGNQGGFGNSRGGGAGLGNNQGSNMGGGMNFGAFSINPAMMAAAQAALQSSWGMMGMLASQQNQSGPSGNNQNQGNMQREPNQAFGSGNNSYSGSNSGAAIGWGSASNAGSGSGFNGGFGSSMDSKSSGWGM
row,Binder,binding signal
1,B1,1 R (bound/input frequency ratio)
2,B2,1.04 R (bound/input frequency ratio)
3,B3,7.17 R (bound/input frequency ratio)
4,B4,6.07 R (bound/input frequency ratio)
5,B5,4.64 R (bound/input frequency ratio)
6,B6,7.8 R (bound/input frequency ratio)
7,B7,6.67 R (bound/input frequency ratio)
8,B8,1.84 R (bound/input frequency ratio)
9,B9,0.284 R (bound/input frequency ratio)
10,B10,1.18 R (bound/input frequency ratio)
11,B11,0.421 R (bound/input frequency ratio)
12,B12,0.538 R (bound/input frequency ratio)
13,B13,3.02 R (bound/input frequency ratio)

# From PMC12864922, “TDP-43 directly inhibits mRNA accumulation in neurites through modulation of mRNA stability”
